About 83,000 compounds went through this panel and 20% of them were active in at least one assay; those are over-represented in the sample as a whole.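 Compound tested at a single concentration for 48 hours in 96-well plates; a percent growth value below 10 was scored as active.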 Calls of active or inactive are those of the source.

The subject of this experiment is SF-539 CNS. Nature of the experiment: NCI-60 one-dose screen, 48 h (100 = growth as untreated, 0 = no growth, -100 = all killed). The note with it: 10 µM unless noted.
Consider `CCCCCCNc1cc(C)nc2ccc(OC)cc12`, for which the growth is 68.4% (inactive).

Consider `Cc1ccc(C)c2c1C(=O)OC2=O`, for which the growth is 99.7% (inactive).

As to `CCN(CC)CCCNC(=O)c1ccc(N)cc1O`, the growth is 98.4% (inactive).

As for `O=[N+]([O-])c1ccc(-c2cc3c(Nc4ccc(OCc5cccc(Cl)c5)c(Cl)c4)ncnc3s2)cc1`, the growth was 84% (inactive).

In the case of `COC(=O)Nc1nc2ccc(C(=O)C3CC3)cc2[nH]1`, the growth was -27.5% (active).

For the compound `CCOC(=O)C(O)C(O)(c1ccccc1)c1ccccc1` (centres undefined), the growth is 94.5% (inactive).

In the case of `N#Cc1cnn2c(-c3ccc(Cl)cc3)nc(NC3CC3)nc12`, the growth is 89.2% (inactive).

Take `O=C(C[C@@]1(O)C(=O)Nc2c(Cl)ccc(Cl)c21)c1ccc(C2CC2)cc1`: the growth is -27.7% (active).

With `CN(CCC(=O)/C(=C\c1ccccc1)c1ccc(Cl)cc1)Cc1ccccc1`, the growth is -8.26% (active).

Turning to `CC1=NN(c2cccc(Cl)c2)C(=O)/C1=C\c1cn(CC(O)CN2CCCCC2)c2ccccc12` (centres undefined), the growth is 96.1% (inactive).

For `O=C(NCOC(O)C(Cl)(Cl)Cl)NCOC(O)C(Cl)(Cl)Cl` (centres undefined), the growth was 90.4% (inactive).

With `Cc1nn(-c2ccccc2)c2c1C(c1ccc([N+](=O)[O-])cc1)C(C#N)=C(N)O2` (centres undefined), the growth was 95.9% (inactive).

As to `O=[N+]([O-])c1ccccc1C(O)Cc1ccc2ccccc2n1` (centres undefined), the growth was 98.4% (inactive).

Consider `N#Cc1cnn2c(-c3ccc(Cl)cc3)nc(NCCc3ccccc3)nc12`, for which the growth is 98% (inactive).

In the case of `CCOC(=O)C(=CNc1ccccc1[N+](=O)[O-])C(=O)OCC`, the growth is 97.7% (inactive).

With `Cc1ccc(NSc2ccccc2[N+](=O)[O-])cc1`, the growth was -12.3% (active).

For `CN(C)CCC(O)(Cc1ccccc1)c1ccccc1` (centres undefined), the growth was 103% (inactive).

Take `CCOc1cc(N)ccc1C(=O)NCCCN(CC)CC`: the growth was 100% (inactive).

In the case of `COc1ccc(-c2nnc(SCC(=O)NC3=NN=C(c4ccccc4)CS3)o2)cc1`, the growth was 101% (inactive).

For `C#C[C@]1(O)CC[C@H]2[C@@H]3CC=C4c5sc(N=C(N)N)nc5CC[C@]4(C)[C@H]3CC[C@@]21C`, the growth was -81.3% (active).

As to `CCCCCCCCN(CCCCCCCC)C(=N)c1ccnc2ccccc12`, the growth is -87.6% (active).

With `COc1cc(-c2ccc(N=Nc3c(O)c(C(=O)Nc4ccccc4OC)cc4ccccc34)c(OC)c2)ccc1N=Nc1c(O)c(C(=O)Nc2ccccc2OC)cc2ccccc12`, the growth is 103% (inactive).

`O=C1c2ccccc2C2(c3ccc(O)cc3)c3ccccc3Oc3cccc1c32` (centres undefined): the growth is -1.29% (active).

On to `Cc1c(Cl)cccc1NS(=O)(=O)c1ccccc1`, for which the growth is 102% (inactive).

Regarding `CN(C)c1cnccn1`, the growth was 86.5% (inactive).

As for `Fc1ccc(Nc2nc3nonc3nc2Nc2ccc(F)cc2)cc1`, the growth was -7.76% (active).

With `Cc1nc2ccccc2c(/C=C/c2ccc(Cl)cc2)c1C(=O)/C=C/c1ccc(Cl)cc1`, the growth is -88.4% (active).

On to `Fc1ccc(Nc2nc(Nc3ccc(-c4nc5ccccc5[nH]4)cc3)c3cn[nH]c3n2)cc1`, for which the growth was 85.5% (inactive).

For `Nc1ccc(-c2cc3c(Nc4ccc(OCc5cccc(F)c5)c(Cl)c4)ncnc3s2)cc1`, the growth was 57.4% (inactive).

For `O=[N+]([O-])c1ccc(-c2cc3c(Nc4ccc(Cl)c(C(F)(F)F)c4)ncnc3s2)cc1`, the growth is 14.9% (inactive).

For `O=[N+]([O-])c1ccc(-c2cc3c(Nc4ccc(Sc5nc6ccccc6s5)c(Cl)c4)ncnc3s2)cc1`, the growth was 54.3% (inactive).

Take `CCOC(=O)N1CCc2c(sc3c2C(=O)N[C@H](c2ccc(OC)cc2)N3)C1`: the growth is 100% (inactive).

With `Cc1cn(C2CCCCC2)c(=O)[nH]c1=O`, the growth is 109% (inactive).

`Cc1csc(NC(=O)c2sc3nc(-c4cccs4)ccc3c2N)n1`: the growth is 96.9% (inactive).

Take `Clc1ccc(-c2nc(NCCc3ccccc3)nc3c(NCCc4ccccc4)cnn23)cc1`: the growth was 30.9% (inactive).

For the compound `Cc1nc(C)c(-c2nn3c(-c4cccc(F)c4)nnc3s2)s1`, the growth was 104% (inactive).

Turning to `COc1ccc(-c2nnc(-c3ccc4c(c3)nc(-c3ccccc3)n4C3CCCCC3)o2)cc1`, the growth was 88.1% (inactive).

`Cc1cc2c(F)c(Oc3ncnc(Nc4ccc(N5C[C@@H](C)N[C@@H](C)C5)cc4)c3C#N)cc(F)c2[nH]1`: the growth is -78.7% (active).

Turning to `CCN(CC)CCCNC(=O)c1ccc(N)cc1`, the growth is 106% (inactive).

Values taken from PubChem BioAssay (NCI).
